Only a selection was taken, and hits are over-represented in it overall.
mcGAS MS inh: mouse cGAS inhibition by mass spec | Q8C6L5 | recombinant mouse cGAS, cGAMP by RapidFire MS | inhibition, % at 12.5 µM | hit rate 0.18% among 130,000 | AID 1259397;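 active = inhibition of cGAS enzyme activity at or above 60%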;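 note: enzyme stimulated by 45 bp dsDNA with ATP and GTP substrates; cGAMP share of summed cGAMP plus half ATP and half GTP signals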
The depositor's hits bear a star.

SMILES	mcGAS MS inh
CCCNC(=O)C1(C)CCN(CCC(=O)c2ccc(Br)cc2)C1 (stereo not drawn)	64.0*
N#Cc1c(N)oc2c3c(c(O)cc12)C(=O)c1ccccc1C3=O	68.5*
Cn1c(=O)oc2cc(C(=O)CSCC(=O)Nc3ccc4ccccc4c3)ccc21	-6.8
CC(C)C(=O)Nc1cc(C2CC2)nn1C1CCS(=O)(=O)C1 (stereo not drawn)	82.0*
Cc1ccc2oc(C(=O)N3CCCN(Cc4cccs4)CC3)c(C)c2c1	-5.2
CCOc1ccc(OCC)c(NC(=O)COc2cccc(C=O)c2)c1	-4.3
O=C1C(=Cc2ccc(-c3ccccc3)cc2)CS(=O)(=O)c2ccc(F)cc21	-1.1
N#CC(=Cc1ccc(F)cc1)c1nnc2n1CCCCC2	44.2
O=c1c(O)c(-c2ccc(O)c(O)c2)oc2c(O[C@@H]3O[C@H](CO)[C@H](O)[C@@H](O)[C@H]3O)c(O)cc(O)c12	1.0
CCN(CC)CCCC(C)NCc1nnc(-c2ccc(Cl)cc2)o1 (stereo not drawn)	-1.3
COc1ccc(C(=O)Nc2c3c(nn2-c2ccccc2C)CS(=O)C3)cc1OC (stereo not drawn)	-5.6
CCn1cc(C(=O)O)c(=O)c2cnc(N3CCCC3)nc21	77.9*
O=C1C=CC2C3C(=O)N(c4ccccc4)C(=O)C3C1N2c1ccccc1 (stereo not drawn)	92.0*
COc1ccc(OCCNS(=O)(=O)c2ccccc2Br)cc1	0.8
N#Cc1ccc(/C=C2\SCCc3ccccc3C2=O)cc1	7.2
O=C1C=CC(=O)N1c1ccccc1	-6.4
OCc1cc(O)c2c(O)c3c(O)cccc3c(O[C@@H]3O[C@H](CO)[C@H](O)[C@@H](O)[C@H]3O)c2c1	-6.1
c1cc(N2CCOCC2)nnc1N1CCOCC1	11.3
O=c1c2ccccc2nc2c3ccccc3c(NCc3ccccn3)nn12	2.9
Cn1c(CCC(=O)NCCC2=CCCCC2)nc2cc(S(=O)(=O)N3CCCCC3)ccc21	14.6
O=C1CCC(C(=O)N(Cc2cccs2)C2(C(=O)NC3CCCC3)CCCCC2)N1 (stereo not drawn)	2.9
Cc1cccc(C(N)=NOC(=O)C23CC4CC(CC(C4)C2)C3)c1	2.5
CC(C)c1ocnc1C(=O)N(C)c1cc(C#N)c2ccccc2n1	-1.0
Cc1cc(=O)oc2c(-c3cc(-c4cccs4)nc(N)n3)c(O)ccc12	-5.8
O=c1[nH]n2c(=O)c3ccccc3nc2c2ccccc12	90.3*
SMILES	mcGAS MS inh
N#CC(=Cc1ccc(O)c(O)c1)c1nnc2n1CCCCC2	-1.3
Cc1cccc(NC2SC(=O)N(CC(C)C)C2=O)c1 (stereo not drawn)	-5.9
CCNC(=O)C1(C)CCN1CCC(=O)c1ccc(Br)cc1 (stereo not drawn)	-3.8
NC(Cc1ccc(O)cc1)C(=O)O (stereo not drawn)	-3.5
CCn1cc(C(=O)O)c(=O)c2cc3c(cc21)OCO3	-9.1
Cc1ccc(OCC(=O)O)c2c1C(C)/C(=C/c1cnn(C)c1)C2=O (stereo not drawn)	-4.3
N#CC(=Cc1ccc(Br)cc1)c1nnc2n1CCCCC2	60.4*
O=c1c2ccccc2nc2n1CCS2	-12.0
Cc1oc2ccccc2c1C#N	-7.4
O=C(CC[C@H]1C(=O)OCN1C(=O)OCc1ccccc1)NCCc1c[nH]c2ccc(O)cc12	3.5
CC(C)Oc1ccccc1NS(=O)(=O)N(C)C(C)C	-10.2
NS(=O)(=O)c1ccc(NS(=O)(=O)c2ccccc2)cc1	3.5
CCC(C)n1nc(C)cc1NC(=O)Cn1nc(-c2cccnc2)c2ccccc21 (stereo not drawn)	-0.5
CCCOc1ccccc1C1CC(=O)Nc2c1c(C)nn2-c1ccc2nncn2n1 (stereo not drawn)	9.5
Cc1cc(-c2nnc3sc(-c4ccc5ccccc5n4)nn23)n[nH]1	-7.0
CC(Nc1ccc(Cl)cc1Cl)C(=O)O (stereo not drawn)	30.8
CCOC(C)c1nc(CN(C)Cc2ccc(C#N)cc2)cs1 (stereo not drawn)	-17.2
O=C1C2C3C=CC(C3)C2C(=O)N1c1ccccc1 (stereo not drawn)	-3.6
Cn1c(=NN=Cc2ccccc2I)sc2ccccc21	-4.9
N[C@@H](Cc1cc(-c2ccc(Cl)cc2Cl)cc(CP(=O)(O)O)c1O)C(=O)O	69.9*
N#Cc1ccc(/C=C2\CS(=O)(=O)c3c(F)cccc3C2=O)cc1	63.1*
CCNC(=O)C1(C)CCCN(CC(=O)c2ccc(Br)cc2)C1 (stereo not drawn)	-2.1
COC(=O)c1cc(C2CC2)nc2c1c(-c1cccs1)nn2C1CCS(=O)(=O)C1 (stereo not drawn)	-8.0
CCc1ccccc1-n1ccc2nc(N3CCCCC3)ncc2c1=O	-18.4
Cc1cc(NCc2ccc(Cl)cc2)n(C2CCS(=O)(=O)C2)n1 (stereo not drawn)	-20.8
O=C(N=Nc1c(O)[nH]c2ccccc12)c1ccc(Br)cc1	-4.3
COc1ccc2[nH]c(-c3nn4c(C(C)C)nnc4s3)cc2c1	-3.7
CNc1ncc(CN(C)C(=O)c2ccc(CSC)o2)cn1	-8.4
Cn1c(=O)n(Cc2ccc(Cl)cc2)c(=O)c2c1nc1n2CCCN1Cc1ccco1	-9.5
CC(C)c1cc(-c2nn3c(C(C)(C)C)nnc3s2)n[nH]1	75.4*

Screening results deposited in PubChem BioAssay by Fisher Drug Discovery Resource Center.
